Source: PubChem
gsp antag = antagonists of gsp mutant (McCune-Albright syndrome); Potency, µM (highest dose often 76.9 µM), most hits filed as inhibitors; gsp-mutant cells, cAMP HTRF, 30 min; 0.4% of 340,000 active; calls by dose curve; cell line not stated here;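 further: intracellular cAMP measured with PDE inhibitor Ro 20-1724 present during compound exposure; nearly all actives have a fitted effect of over 65% in size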
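Measurement of cellular cAMP by homogeneous time-resolved fluorescence following a 30 min compound exposure at 37C. The PDE inhibitor […] was present throughout; the assay buffer was DPBS with 0.05% BSA and 0.005% Tween 20.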
TSHR antagonist = blocks TSH signaling through the human TSH receptor; TSHR-expressing cells, TSH-stimulated cAMP HTRF, 2 h; stronger effect = lower value; activity change, negative = inhibition, % at 11.5 µM; AID 504810; 0.2% of 330,000 active; P16473;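 active means activity change below a set negative limit, meaning inhibition stronger than a set level, cut at about -70% in these data; inconclusive means activity change between two set negative limits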
Target sequence (P16473 whole entry, looked up): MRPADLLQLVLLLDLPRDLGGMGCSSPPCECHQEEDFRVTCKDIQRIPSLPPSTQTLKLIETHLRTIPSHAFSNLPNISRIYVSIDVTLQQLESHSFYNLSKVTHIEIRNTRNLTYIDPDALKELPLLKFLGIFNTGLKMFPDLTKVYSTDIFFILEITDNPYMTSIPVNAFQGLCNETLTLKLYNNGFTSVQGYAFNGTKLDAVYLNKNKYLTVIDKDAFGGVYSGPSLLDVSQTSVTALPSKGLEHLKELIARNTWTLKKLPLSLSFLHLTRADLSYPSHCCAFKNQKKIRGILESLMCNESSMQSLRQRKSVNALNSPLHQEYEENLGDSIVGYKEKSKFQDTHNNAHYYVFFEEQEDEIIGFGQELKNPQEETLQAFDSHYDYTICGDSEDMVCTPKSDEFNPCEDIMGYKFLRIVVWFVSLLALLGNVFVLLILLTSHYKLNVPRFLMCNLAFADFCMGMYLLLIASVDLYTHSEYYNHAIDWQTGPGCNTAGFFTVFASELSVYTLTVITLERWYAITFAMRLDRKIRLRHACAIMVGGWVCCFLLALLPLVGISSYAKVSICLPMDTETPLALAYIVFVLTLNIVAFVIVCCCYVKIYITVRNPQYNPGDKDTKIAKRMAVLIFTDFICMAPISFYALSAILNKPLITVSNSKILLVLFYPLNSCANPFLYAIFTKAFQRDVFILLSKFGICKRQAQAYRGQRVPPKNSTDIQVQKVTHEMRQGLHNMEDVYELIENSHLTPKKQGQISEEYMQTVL
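Cell-based HTRF cAMP assay; TSHR cells + compound, TSH EC80 (4nM final), 2 h, 37 deg C. Lysis with anti-cAMP cryptate and cAMP-d2, 30 min RT, read 665/620 nm.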
gsp ag = activates gsp, the McCune-Albright syndrome mutation; gsp mutant cells, cAMP HTRF, 30 min; Potency, µM (titrated, usually from 76.9 µM), actives largely listed as activators; 0.13% of 340,000 active; AID 624287; active means well fitted activation curve with a large enough effect; inconclusive means small, poorly fitted or top-dose-only effect, or another doubt; inactive means no such curve, though single readings can be large or run the other way; cell line not stated here;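 further: phosphodiesterase inhibitor Ro 20-1724 added with compounds to block cAMP breakdown; nearly all actives have a fitted effect of over 60% in size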
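Cells in DMEM/10% FBS with G418 were pretreated with compounds in DMSO plus […] (300 uM stock) for 30 min at 37C. cAMP was measured by HTRF (cAMP-d2 plus anti-cAMP antibody-K) after 30 min at room temperature.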
S-ASM inh = human S-ASM enzyme inhibition | P17405 | placental ASM, HMU-PC fluorogenic substrate, 60 min | Potency, µM (series often up to 57.5 µM), hits mostly inhibitors | 0.006% of 340,000 active | AID 504937; active means well fitted inhibition curve with a large enough effect; inconclusive means small, poorly fitted or top-dose-only effect; inactive means no such curve, though single readings can be large or run the other way
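Human placenta-derived ASM enzyme was preincubated with compound for 10 minutes at room temperature, then given fluorogenic substrate HMU-PC0 (9 uM final) for 60 minutes at 37 °C; a pH 10 stop preceded fluorescence reading at Ex 386/Em 447 nm.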
A number is an active result; - = inactive; ? = inconclusive; . = not tested or not shown; [ ] = dose if it differs, or a comment. Sampled rows, rich in hits. Any-hit rate of the full collection: about 0.63%.

SMILES	gsp antag	TSHR antagonist	gsp ag	S-ASM inh
Cc1c(C(=O)NC2CC2)oc2ccccc12	-	-	?	-
Nc1ncnc2n[nH]c(Nc3ccc(F)cc3)c12	.	-	.	.
CCCCOc1ccc(N(CC(=O)NC(C)(C)CC)C(=O)CCC(=O)Nc2ccccn2)cc1	-	-	-[15.4 µM]	-
Oc1ccc(N=Nc2nc(-c3ccccc3)c(-c3ccccc3)[nH]2)cc1	28µM	-	-	?
COc1cc(CN2CC(=O)N(c3ccccc3Cl)C2=S)cc(OC)c1OC	35µM	-	-	-
COc1ccc(OC)c(C2C(C(=O)Nc3nc4ccccc4s3)=C(C)NC3=C2C(=O)CCC3)c1 (stereo unspecified)	32µM	-	-	-
Cc1cc(OCC(=O)Nc2ccc(N3CCN(C(=O)c4ccco4)CC3)cc2)cc(C)c1Cl	-	-	-	-
COc1ccc(-c2cc3nc(-c4ccccc4)cc(N4CCCC(O)C4)n3n2)cc1 (stereo unspecified)	35µM	-	?	-
Cc1ccc(-n2c(=S)[nH]c3c(oc4ccccc43)c2=O)cc1	-	-	5.6µM	-
Cc1ccc(C)c(NC(=O)CSc2nc3nc(-c4cccs4)cc(C(F)(F)F)c3c(=O)[nH]2)c1	-	-	20µM	-
Cc1ccc(S(=O)(=O)NCC(=O)N2CCOCCOCCOCC2)cc1	-	-	-	-
COc1ccc(S(=O)(=O)Nc2ccccc2C(=O)Nc2nc(-c3ccc(F)cc3)cs2)cc1OC	35µM	-88	-[15.4 µM]	-
COc1ccccc1NC(=O)/C(C#N)=C/c1cccn1C	-	.	-	-
COc1ccc(CCNC(=O)C2CCC(=O)N(C3CCCCCC3)C2)cc1 (stereo unspecified)	50.1µM	-	?	-
COc1ccc(-c2csc(NC(=O)c3ccccc3NS(=O)(=O)c3ccc(C)cc3)n2)cc1	?	-82	?	-
CCOc1ccc(-c2nc(CSCC(=O)N3CCN(c4cccc(OC)c4)CC3)c(C)o2)cc1	39.8µM	-	?	-
Cc1ccc(OCC(=O)Nc2ccc(N3CCN(C(=O)c4ccco4)CC3)cc2)cc1C	45µM	-	-[15.4 µM]	-
CCCNC(=O)c1ccccc1NS(=O)(=O)c1ccc(OC)c(OC)c1	-	-	-	-
O=C1C(=O)N(CCCn2ccnc2)C(c2ccc(Br)cc2)/C1=C(\O)c1ccc2c(c1)OCCO2 (stereo unspecified)	-	-	?	-
CCCN1CCN(S(=O)(=O)c2ccc3c(c2)CCC(=O)N3)CC1	-	-	-	-
COCCCn1c(SC(C)C(=O)Nc2c(C)n(C)n(-c3ccccc3)c2=O)n[nH]c1=O (stereo unspecified)	-	-	-	-
COc1cccc(C2/C(=C(\O)c3ccc4c(c3)OCCO4)C(=O)C(=O)N2CCCn2ccnc2)c1 (stereo unspecified)	-	-	13µM	-
CC(C)(C)C(=O)NC(=S)NNC(=O)c1ccc(-c2ccccc2)cc1	-	-81	-	-
COc1ccc(CN2C(=NC(=O)C3CCCCC3)SC3CS(=O)(=O)CC32)cc1 (stereo unspecified)	-	-	?	-
N#Cc1c(-c2cccc([N+](=O)[O-])c2)nc2n(c1=O)CCS2	-	-	-[15.4 µM]	-
SMILES	gsp antag	TSHR antagonist	gsp ag	S-ASM inh
Cc1ccc(S(=O)(=O)N2CCCC(C(=O)NC3CCCC3)C2)cc1Cl (stereo unspecified)	-	-84	-[15.4 µM]	-
O=C(NCc1nnc(SCC(=O)N2CCCC2)o1)c1cccc(C(F)(F)F)c1	-	-	-	-
CC1O[C@@H]2O[C@](O[C@H](C)CC[C@@H](C)O)(c3ccccc3)O[C@@H]2C[C@H]1O (stereo partly specified)	-	-	.	-
CCN(CC)C(=O)Cn1c(=O)n(-c2ccccc2)c(=O)c2sccc21	-	-80.9	-	-
COc1cccc(CNC(=O)CCN2C(=O)[C@@H]3Cc4ccccc4CN3C2=O)c1	-	-	?	-
O=C(O)CC/C(=N\Nc1ccc([N+](=O)[O-])cc1)c1ccccc1	32µM	-	-[15.4 µM]	-
Cc1ccc(N/N=C(/Sc2nnnn2-c2ccccc2)C(=O)c2ccccc2)cc1	25µM	-	-	-
Cc1ccc(Sc2c([N+](=O)[O-])c(=O)n(C)c3ccccc23)cc1	?	-73	-	-
CCOc1ccc(N(CC(=O)Nc2ccc(C)cc2)S(C)(=O)=O)cc1	-	-	-[15.4 µM]	-
CN(C)/C=C(/C(=O)c1ccc(Cl)cc1)S(=O)(=O)c1ccc(Cl)cc1	-	-114	-	-
C=CC(=O)c1ccc(CCCCCC)cc1	.	-	.	.
CC(c1nnnn1C(C)(C)C)N(Cc1cccnc1)Cc1ccccc1Cl (stereo unspecified)	40µM	-	-	-
CCOC(=O)C(=CNc1ccccc1Cl)C(=O)OCC	-	-	-	-
